ChEMBL document CHEMBL5606458, “ASAP - ZIKV NS2B-NS3 protease fluorescence single point” (2024)
Screen size: about 2,700 compounds; about 160 (5.9%) showed an effect of 50% or more. Shown is part of a subset that was picked to be rich in strong results.

Biological target: Nonstructural protein 3 (Zika virus) (UniProt A0A024AXB9)
Sequence (A0A024AXB9 as listed by the source): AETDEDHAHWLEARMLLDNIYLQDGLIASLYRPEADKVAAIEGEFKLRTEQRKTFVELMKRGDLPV

N#C[C@H]1CCCN(Cc2c[nH]c3ccccc23)C1
inhibition (PRVABC59, Concentration 49.5 uM, Number of replicates 2.0, Standard deviation 3.0443309311516127 %): 3.62% | inhibition (PRVABC59, Concentration 99.01 uM, Number of replicates 2.0, Standard deviation 5.606340240027709 %): 5.66% | inhibition (PRVABC59, Concentration 198.0 uM, Number of replicates 2.0, Standard deviation 2.4427254668079588 %): 8.81%

C[C@@H](Cc1c[nH]c2ccccc12)N1CC[C@H](n2ncc3ccccc32)C1
inhibition (PRVABC59, Concentration 49.5 uM, Number of replicates 2.0, Standard deviation 0.39220306220212786 %): 9.38% | inhibition (PRVABC59, Concentration 99.01 uM, Number of replicates 2.0, Standard deviation 0.9766631885715499 %): 10.3% | inhibition (PRVABC59, Concentration 198.0 uM, Number of replicates 2.0, Standard deviation 1.7687599327172854 %): 8.18%

O=C1NCc2ccccc2C12CCN(CCn1cc(-c3ccccc3)cn1)CC2
inhibition (PRVABC59, Concentration 49.5 uM, Number of replicates 2.0, Standard deviation 2.8974171324862783 %): -1.24% | inhibition (PRVABC59, Concentration 99.01 uM, Number of replicates 2.0, Standard deviation 3.3976160570541145 %): 2.72% | inhibition (PRVABC59, Concentration 198.0 uM, Number of replicates 2.0, Standard deviation 1.9883423160607387 %): 8.7%

CCn1ccnc(N2CC[C@H](c3ccncc3)C2)c1=O
inhibition (PRVABC59, Concentration 50.0 uM, Number of replicates 2.0, Standard deviation 13.086126440978003 %): 15.5% | inhibition (PRVABC59, Concentration 100.0 uM, Number of replicates 2.0, Standard deviation 1.9353273126054316 %): 11.2% | inhibition (PRVABC59, Concentration 200.0 uM, Number of replicates 2.0, Standard deviation 4.176368308171179 %): 19%

Cc1nc([C@H]2CCCNC2)[nH]c1C(=O)Nc1ccccn1
inhibition (PRVABC59, Concentration 49.5 uM, Number of replicates 2.0, Standard deviation 0.17090445918731104 %): 8.49% | inhibition (PRVABC59, Concentration 99.01 uM, Number of replicates 2.0, Standard deviation 0.26430592158490923 %): 17.8% | inhibition (PRVABC59, Concentration 198.0 uM, Number of replicates 2.0, Standard deviation 0.13314627771815937 %): 30.2%

c1cc(CN2CCC(c3c[nH]c4cccnc34)CC2)c2[nH]ncc2c1
inhibition (PRVABC59, Concentration 49.5 uM, Number of replicates 2.0, Standard deviation 1.1670691631522456 %): 7.96% | inhibition (PRVABC59, Concentration 99.01 uM, Number of replicates 2.0, Standard deviation 0.8238130905871536 %): 15.7% | inhibition (PRVABC59, Concentration 198.0 uM, Number of replicates 2.0, Standard deviation 0.8191324301789277 %): 25.9%

c1ccc2c([C@H]3CCN(CC4CCOCC4)C3)c[nH]c2c1
inhibition (PRVABC59, Concentration 49.5 uM, Number of replicates 2.0, Standard deviation 2.5997737280788282 %): 6.89% | inhibition (PRVABC59, Concentration 99.01 uM, Number of replicates 2.0, Standard deviation 3.698865419379611 %): 11.8% | inhibition (PRVABC59, Concentration 198.0 uM, Number of replicates 2.0, Standard deviation 1.139250220086327 %): 22.2%

CCn1ccc2cc(CN3CCC(c4c[nH]c5cccnc45)CC3)ccc21
inhibition (PRVABC59, Concentration 49.5 uM, Number of replicates 2.0, Standard deviation 2.8809639300582925 %): 3.93% | inhibition (PRVABC59, Concentration 99.01 uM, Number of replicates 2.0, Standard deviation 1.8463057507050853 %): 15.6% | inhibition (PRVABC59, Concentration 198.0 uM, Number of replicates 2.0, Standard deviation 0.9205600012321524 %): 34.4%

CCn1ccnc(N2CCC(c3c[nH]c4ccccc34)CC2)c1=O
inhibition (PRVABC59, Concentration 49.5 uM, Number of replicates 2.0, Standard deviation 0.010362729937070537 %): 13.2% | inhibition (PRVABC59, Concentration 99.01 uM, Number of replicates 2.0, Standard deviation 0.987094027815814 %): 22.1% | inhibition (PRVABC59, Concentration 198.0 uM, Number of replicates 2.0, Standard deviation 0.3108960594532158 %): 8.34%

c1cc(CN2CCC(c3c[nH]c4cccnc34)CC2)c2cn[nH]c2c1
inhibition (PRVABC59, Concentration 49.5 uM, Number of replicates 2.0, Standard deviation 0.9568639478402843 %): 4.4% | inhibition (PRVABC59, Concentration 99.01 uM, Number of replicates 2.0, Standard deviation 0.8012763277514082 %): 10% | inhibition (PRVABC59, Concentration 198.0 uM, Number of replicates 2.0, Standard deviation 3.635563550314553 %): 17.8%

c1ccc2c(CN3CC[C@H](c4c[nH]c5ccccc45)C3)c[nH]c2c1
inhibition (PRVABC59, Concentration 50.0 uM, Number of replicates 2.0, Standard deviation 0.9766631885715499 %): 20.3% | inhibition (PRVABC59, Concentration 100.0 uM, Number of replicates 2.0, Standard deviation 0.28966551174652017 %): 37.5% | inhibition (PRVABC59, Concentration 200.0 uM, Number of replicates 2.0, Standard deviation 1.348359280162217 %): 55.9%

c1ccc2c(CN3CCC[C@H](c4c[nH]c5ccccc45)C3)c[nH]c2c1
inhibition (PRVABC59, Concentration 50.0 uM, Number of replicates 2.0, Standard deviation 1.0176784784936235 %): 17.6% | inhibition (PRVABC59, Concentration 100.0 uM, Number of replicates 2.0, Standard deviation 1.399627381040445 %): 30% | inhibition (PRVABC59, Concentration 200.0 uM, Number of replicates 2.0, Standard deviation 0.26403213565698247 %): 45.3%

c1cnc2c(CN3CCC(c4c[nH]c5cccnc45)CC3)c[nH]c2c1
inhibition (PRVABC59, Concentration 49.5 uM, Number of replicates 2.0, Standard deviation 0.7260748860651783 %): 51.4% | inhibition (PRVABC59, Concentration 99.01 uM, Number of replicates 2.0, Standard deviation 0.6197542344872328 %): 66.3% | inhibition (PRVABC59, Concentration 198.0 uM, Number of replicates 2.0, Standard deviation 0.45379950118904117 %): 74.9%

c1ccc2c(CN3CCC(c4c[nH]c5cccnc45)CC3)n[nH]c2c1
inhibition (PRVABC59, Concentration 49.5 uM, Number of replicates 2.0, Standard deviation 0.6456276790258886 %): 55.4% | inhibition (PRVABC59, Concentration 99.01 uM, Number of replicates 2.0, Standard deviation 0.2001199802254866 %): 70.2% | inhibition (PRVABC59, Concentration 198.0 uM, Number of replicates 2.0, Standard deviation 0.3311541950710681 %): 79.4%

CCOc1cc(COc2cccnc2F)nc(N2CCNCC2)n1
inhibition (PRVABC59, Concentration 49.5 uM, Number of replicates 2.0, Standard deviation 1.6064643888068098 %): 4.13% | inhibition (PRVABC59, Concentration 99.01 uM, Number of replicates 2.0, Standard deviation 0.9927585642556782 %): 12.5% | inhibition (PRVABC59, Concentration 198.0 uM, Number of replicates 2.0, Standard deviation 0.42007662758371656 %): 31.7%

O=C(Cn1ccc2cccnc21)N1CC[C@H](c2c[nH]c3ccccc23)C1
inhibition (PRVABC59, Concentration 49.5 uM, Number of replicates 2.0, Standard deviation 2.6403237167933415 %): 8.06% | inhibition (PRVABC59, Concentration 99.01 uM, Number of replicates 2.0, Standard deviation 2.1942883394495833 %): 14.3% | inhibition (PRVABC59, Concentration 198.0 uM, Number of replicates 2.0, Standard deviation 1.481657960884592 %): 24.1%

N[C@H]1CC[C@H](NC(=O)[C@@H](NC(=O)OCc2ccccc2)c2ccc(OCc3ccccc3)cc2)C1
inhibition (PRVABC59, Concentration 49.5 uM, Number of replicates 2.0, Standard deviation 1.2628524282528915 %): 15.2% | inhibition (PRVABC59, Concentration 49.5 uM, Number of replicates 2.0, Standard deviation 5.748962140815482 %): 7.84% | inhibition (PRVABC59, Concentration 99.01 uM, Number of replicates 2.0, Standard deviation 1.1046736199175657 %): 52.6% | inhibition (PRVABC59, Concentration 99.01 uM, Number of replicates 2.0, Standard deviation 4.807656617809298 %): 46.8% | inhibition (PRVABC59, Concentration 198.0 uM, Number of replicates 2.0, Standard deviation 0.1296531469135765 %): 80.8% | inhibition (PRVABC59, Concentration 198.0 uM, Number of replicates 2.0, Standard deviation 1.4858618561424626 %): 83.4%

N[C@H]1CC[C@@H](NC(=O)[C@@H](NC(=O)OCc2ccccc2)c2ccc(OCc3ccccc3)cc2)C1
inhibition (PRVABC59, Concentration 49.5 uM, Number of replicates 2.0, Standard deviation 1.7270227515739174 %): 10.7% | inhibition (PRVABC59, Concentration 99.01 uM, Number of replicates 2.0, Standard deviation 1.537724733346876 %): 44.6% | inhibition (PRVABC59, Concentration 198.0 uM, Number of replicates 2.0, Standard deviation 0.3345151533587208 %): 79.2%

N[C@@H]1CC[C@H](NC(=O)[C@@H](NC(=O)OCc2ccccc2)c2ccc(OCc3ccccc3)cc2)C1
inhibition (PRVABC59, Concentration 49.5 uM, Number of replicates 2.0, Standard deviation 0.3008027321718269 %): 7.24% | inhibition (PRVABC59, Concentration 99.01 uM, Number of replicates 2.0, Standard deviation 0.0103741938798655 %): 43% | inhibition (PRVABC59, Concentration 198.0 uM, Number of replicates 2.0, Standard deviation 1.7866649254890776 %): 79.8%

O=C(N[C@@H](C(=O)NC1CCNCC1)c1ccc(OCc2ccccc2)cc1)OCc1ccccc1
inhibition (PRVABC59, Concentration 49.5 uM, Number of replicates 2.0, Standard deviation 1.3674946237357393 %): 8.84% | inhibition (PRVABC59, Concentration 99.01 uM, Number of replicates 2.0, Standard deviation 2.2060968748779715 %): 27.2% | inhibition (PRVABC59, Concentration 198.0 uM, Number of replicates 2.0, Standard deviation 0.9505739521685185 %): 59.8%
